Laboratory results published in PubChem BioAssay (EPA / NIEHS).
Some compounds were tested as several samples or in several runs, with calls that do not always agree. The source made the active and inactive calls. The calls were made as follows: active = hit-call score of the fitted dose curve at least 0.9, where 1 is the maximum; inactive = score below 0.9.

Each compound was assayed on Bcl-2 (BID) gene, BID (gene 637) (assay: LTEA_HepaRG_BID: Life Technologies and Expression Analysis (LTEA) Assay for Bcl-2 (BID) gene using HepaRG (AID 2283476)). Conditions: mRNA level, 48 h; actives raise or lower the signal.
Procedure: LTEA_HepaRG is a cell based, multiplexed-readout assay that uses HepaRG, a human liver cell line, with measurements taken at 48 hours after chemical dosing on a 96-well plate.LTEA_HepaRG_BID is one of 102 assay component(s) measured in the LTEA HepaRG cell culture assay. It is a marker of Cell proliferation, survival, death.Data from the assay component LTEA_HepaRG_BID was analyzed into 1 endpoint. This assay endpoint, LTEA_HepaRG_BID, was analyzed with bidirectional fitting relative to DMSO as the negative control and baseline of activity. Using a type of inducible reporter, measures of mRNA induction for gain or loss-of-signal activity can be used to understand regulation of transcription factor activity. To generalize the intended target to other relatable targets, this assay endpoint is annotated to the cell cycle intended target family, where the subfamily is Cell proliferation, survival, death.
A total of 1060 chemcials from the ToxCast library were tested in eight-point concentration-response experiments. Cell culture and cytotoxicity assays were conducted at Thermo Fisher Scientific's Custom Services facility (Madison, WI). A single lot of human HepaRG cells (Thermo Fisher Scientific, Frederick, MD) was used for the cell culture experiments. 96-well format collagen type I coated plates of human HepaRG cells were prepared using established methods. Briefly, cryopreserved HepaRG cells were thawed, plated at a density of approximately 100,000 cells/well in HepaRG Thaw, Plate, and General Purpose media (HPRG770, Thermo Fisher Scientific), and incubated for 48 hours. 0.5% DMSO was selected as vehicle control to balance the requisite need of DMSO in HepaRG cultures to maintain differentiation (for example, baseline metabolism, proportions of hepatocytes vs. cholangiocytes), while enabling further hepatic receptor pathway activation (for example, PXR and CAR) in response to chemical exposure. 48 hours after plating, the culture medium was replaced with HepaRG Serum-Free Incudtion Media. Cells were exposed to each test chemical in duplicate and maintained in CO2 incubators for another 48 hours. Chemical plates were thawed to room temperature and 200x concentrations of treatment groups were prepared. 8-point conentration-reponse curves were made with the highest exposure at 100 uM, followed by half-log dilutions, all in 0.5% DMSO. Each test plate contained variouse controls, induction positive controls (1mM phenobarbital), cytotoxicity positive controls ([…] aflatoxin B1), vehicle controls (0.5% DMSO), and total lysis controls (0.5% DMSO). Cell morphology images were taken using an Essen IncuCyte FLR automated microscope, with six 96-well plates imaged in about 24 minutes. Images were captured and exported and JPEG files. Spent culture media was transfered to black-well plates for the LDH assay, and remaining media was sorted at -80 C for later use. Cells were treated with RLT buffer and frozen until shipped for gene expression analysis. Total RNA was isolated from the cell suspension in 75 uL of Buffer RLT (Qiagen, Germantown, MD 20874) by Quintiles/Expression Analysis (Durham, NC) using a custom isolation procedure. Total RNA from each plate well was transferred to a preamplification plate. Fluidigm's 96.96 Dynamic ArrayTM (Fluidigm, Amsterdam, the Netherlands) technology was used for gene expression analyses by quantitative reverse transcription polymerase chain reaction (qRT-PCR, performed by Quintiles/Expression Analysis, Durham, NC)89. Standard TaqManTM Assays (Applied Biosystems/ThermoFisher Scientific, Foster City, CA) were used to assess the expression of 93 genes selected based on their selectivity and sensitivity to important hepatic receptors known to be modulated by environmental chemicals; importance in human hepatocyte functionality; and hepatotoxicity. […]

Row | SMILES | outcome | AC50
1 | CNC(=O)Oc1ccccc1OC(C)C | inactive | 
2 | COP(=S)(OC)Oc1ccc(SC)c(C)c1 | inactive | 
3 | CC(C)N(C(=O)COc1nnc(C(F)(F)F)s1)c1ccc(F)cc1 | inactive | 
4 | O=C1c2ccccc2C(=O)N1SC(Cl)(Cl)Cl | inactive | 
5 | CCCN(CCOc1c(Cl)cc(Cl)cc1Cl)C(=O)n1ccnc1 | inactive | 
6 | O=C(O)COc1ccc(Cl)cc1Cl | inactive | 
7 | CCCN(CCC)c1c([N+](=O)[O-])cc(C(F)(F)F)cc1[N+](=O)[O-] | inactive | 
8 | Cc1[nH]c(=O)n(C(C)(C)C)c(=O)c1Cl | inactive | 
9 | C[C@H]1[C@H](c2ccc(Cl)cc2)SC(=O)N1C(=O)NC1CCCCC1 | inactive | 
10 | CNC(=O)CSP(=S)(OC)OC | inactive | 
11 | O=C(O)CCCOc1ccc(Cl)cc1Cl | inactive | 
12 | CN1CSC(=S)N(C)C1 | inactive | 
13 | CC(C)(C)C(O)/C(=C\c1ccc(Cl)cc1Cl)n1cncn1 (stereo not given) | inactive | 
14 | CCOCN(C(=O)CCl)c1c(C)cccc1CC | inactive | 
15 | ClC1C(Cl)C(Cl)C(Cl)C(Cl)C1Cl (stereo not given) | inactive | 
16 | O=[N+]([O-])/N=C1\NCCN1Cc1ccc(Cl)nc1 | inactive | 
17 | CCc1ccc(C(=O)NN(C(=O)c2cc(C)cc(C)c2)C(C)(C)C)cc1 | inactive | 
18 | O=[N+]([O-])c1c(Cl)c(Cl)c(Cl)c(Cl)c1Cl | inactive | 
19 | CC(C)OC(=O)Nc1cccc(Cl)c1 |  | 7.78 µM (active)
20 | Clc1ccccc1-c1nnc(-c2ccccc2Cl)nn1 | inactive | 

Row | SMILES | outcome | AC50
21 | OCCOc1ccccc1 | inactive | 
22 | Oc1ccc(Cl)cc1Cc1ccccc1 | inactive | 
23 | CNC(=O)/C=C(\C)OP(=O)(OC)OC | inactive | 
24 | CCC(C)Nc1c([N+](=O)[O-])cc(C(C)(C)C)cc1[N+](=O)[O-] (stereo not given) | inactive | 
25 | CC[C@H](C)[C@H]1O[C@]2(C=C[C@@H]1C)C[C@@H]1C[C@@H](C/C=C(\C)[C@@H](O[C@H]3C[C@H](OC)[C@@H](O[C@H]4C[C@H](OC)[C@@H](O)[C@H](C)O4)[C@H](C)O3)[C@@H](C)/C=C/C=C3\CO[C@@H]4[C@H](O)C(C)=C[C@@H](C(=O)O1)[C@]34O)O2 (tested in a mixture with another compound) | inactive | 
26 | CCC(C)(NC(=O)c1cc(Cl)c(C)c(Cl)c1)C(=O)CCl (stereo not given) |  | 82.9 µM (active)
27 | CCC(C)(C)C(=O)OC1=C(c2ccc(Cl)cc2Cl)C(=O)OC12CCCCC2 | inactive | 
28 | O=C(NC(=O)c1c(F)cccc1F)Nc1ccc(OC(F)(F)C(F)OC(F)(F)F)c(Cl)c1 (stereo not given) | inactive | 
29 | CCN(CC)C(=O)SCc1ccc(Cl)cc1 | inactive | 
30 | O=C(Nc1ccccc1)Nc1cnns1 | inactive | 
31 | CNC(=O)Oc1cccc(N=CN(C)C)c1 | inactive | 
32 | Oc1cc(Cl)ccc1Oc1ccc(Cl)cc1Cl | inactive | 10.1 µM (active)
33 | C#CCN1C(=O)COc2cc(F)c(N3C(=O)C4=C(CCCC4)C3=O)cc21 | inactive | 
34 | O=C(O)C(F)(F)C(F)(F)C(F)(F)C(F)(F)C(F)(F)C(F)(F)C(F)(F)F | inactive | 
35 | COc1nn(CSP(=S)(OC)OC)c(=O)s1 | inactive | 
36 | O=S1OCC2C(CO1)C1(Cl)C(Cl)=C(Cl)C2(Cl)C1(Cl)Cl (stereo not given) | inactive | 
37 | N#Cc1c(Cl)c(Cl)c(Cl)c(C#N)c1Cl | inactive | 
38 | CC1(c2ccc(Oc3ccccc3)cc2)OC(=O)N(Nc2ccccc2)C1=O (stereo not given) | inactive | 
39 | COP(=O)(OC)OC=C(Cl)Cl | inactive | 
